According to PubChem BioAssay AID1159580 (chemical genetic matrix, 2015):
The campaign covered roughly 5,500 compounds. About 2,000 (36%) were called active. Another 18% or so got no clear call; they are omitted. Cut-off read from the data, not from the text of the source: active = normalized growth mostly below about 0.91 (no sharp cut-off); inconclusive = no clear call, values can overlap the other calls; inactive = mostly above about 0.92. Some of the results follow.

Assay: chemical genetic growth profiling, strain panel (AID 1159580);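 note: tested at 20 µM; growth read once vehicle control cultures reached saturation at 30 °C; 1 = growth at the plate median or of vehicle wells; lower values mean less growth of the strain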
Conditions: S. cerevisiae deletion strains, growth OD

Measured: normalized growth

COc1ccc(-c2cc(=O)c3c(O)cc(O)c(-c4cc(-c5cc(=O)c6c(O)cc(O)cc6o5)ccc4OC)c3o2)cc1
inactive: locus YAL021C, strain ccr4, hits give low values 1 | locus YAL026C, strain drs2, hits give low values 1.01 | locus YAL030W, strain snc1, hits give low values 0.997 | locus YBL061C, strain skt5, hits give low values 1.01 | locus YBR009C, strain hhf1, hits give low values 1.01 | locus YBR021W, strain FUR4, hits give low values 1.03 | locus YBR023C, strain chs3, hits give low values 1 | locus YBR171W, strain sec66, hits give low values 1.02 | locus YBR229C, strain ROT2, hits give low values 0.998 | locus YBR231C, strain swc5, hits give low values 1.01 | locus YBR279W, strain paf1, hits give low values 1.01 | locus YCL011C, strain gbp2, hits give low values 1 | locus YCL016C, strain dcc1, hits give low values 1 | locus YCL029C, strain bik1, hits give low values 1.01 | locus YCL061C, strain MRC1, hits give low values 1.01 | locus YCL069W, strain vba3, hits give low values 1.01 | locus YCR088W, strain abp1, hits give low values 1.02 | locus YDL005C, strain med2, hits give low values 1.01 | locus YDL035C, strain GPR1, hits give low values 1.03 | locus YDL040C, strain nat1, hits give low values 1.01 | locus YDL074C, strain BRE1, hits give low values 1.05 | locus YDL101C, strain DUN1, hits give low values 1.01 | locus YDL185W, strain tfp1, hits give low values 0.997 | locus YDL192W, strain arf1, hits give low values 1 | locus YDR001C, strain nth1, hits give low values 1.02 | locus YDR069C, strain doa4, hits give low values 0.95 | locus YDR101C, strain arx1, hits give low values 1.02 | locus YDR137W, strain rgp1, hits give low values 0.997 | locus YDR159W, strain sac3, hits give low values 1.03 | locus YDR162C, strain NBP2, hits give low values 0.993 | locus YDR195W, strain ref2 0.993 | locus YDR297W, strain sur2, hits give low values 0.998 | locus YDR318W, strain mcm21, hits give low values 1 | locus YDR334W, strain swr1, hits give low values 0.992 | locus YDR335W, strain msn5, hits give low values 1.01 | locus YDR388W, hits give low values 1 | locus YDR392W, strain spt3, hits give low values 0.998 | locus YDR502C, strain sam2, hits give low values 1.02 | locus YEL003W, strain gim4, hits give low values 1 | locus YEL037C, strain rad23, hits give low values 1.02 | locus YEL061C, strain CIN8 (second series), hits give low values 1.01 | locus YEL061C, strain CIN8, hits give low values 1.01 | locus YER015W, strain faa2, hits give low values 1.01 | locus YER016W, strain bim1, hits give low values 1.01 | locus YER110C, hits give low values 1.02 | locus YER111C, strain swi4, hits give low values 1.03 | locus YER155C, strain BEM2 (second series), hits give low values 0.995 | locus YER155C, strain BEM2, hits give low values 1.01 | locus YER167W, strain BCK2, hits give low values 1.02 | locus YFR010W, strain ubp6, hits give low values 0.965 | locus YGL078C, strain dbp3, hits give low values 1.01 | locus YGL167C, strain pmr1, hits give low values 1.01 | locus YGL173C, strain kem1, hits give low values 1 | locus YGL227W, strain vid30, hits give low values 1.02 | locus YGL240W, strain doc1, hits give low values 1.02 | locus YGL248W, strain PDE1, hits give low values 0.986 | locus YGL253W, strain hxk2, hits give low values 1.01 | locus YGR078C, strain PAC10, hits give low values 1.03 | locus YGR135W, strain pre9, hits give low values 0.997 | locus YGR252W, strain gcn5, hits give low values 0.995 | locus YHR013C, strain ard1, hits give low values 0.993 | locus YHR027C, strain rpn1, hits give low values 1.01 | locus YHR030C, strain SLT2, hits give low values 1.02 | locus YHR079C, strain IRE1 (second series), hits give low values 1.01 | locus YHR094C, strain hxt1, hits give low values 1.01 | locus YHR129C, strain ARP1, hits give low values 1.01 | locus YHR142W, strain chs7, hits give low values 0.998 | locus YHR200W, strain rpn10, hits give low values 1.01 | locus YIL066C, strain RNR3, hits give low values 0.993 | locus YIL073C, strain SPO22, hits give low values 1.03 | locus YIL125W, strain kgd1, hits give low values 1.01 | locus YIR030C, strain dcg1, hits give low values 1.01 | locus YJL092W, strain hpr5, hits give low values 1.02 | locus YJL095W, strain BCK1 (second series), hits give low values 1.01 | locus YJL095W, strain BCK1, hits give low values 1.08 | locus YJL115W, strain asf1, hits give low values 1.01 | locus YJL129C, strain trk1, hits give low values 1.04 | locus YJL134W, strain LCB3, hits give low values 1.02 | locus YJL154C, strain vps35, hits give low values 1.01 | locus YJL164C, strain tpk1, hits give low values 0.987 | locus YJL166W, strain qcr8, hits give low values 0.997 | locus YJL168C, strain set2, hits give low values 1.01 | locus YJL187C, strain SWE1 (second series), hits give low values 0.993 | locus YJL187C, strain SWE1, hits give low values 0.99 | locus YJR043C, strain POL32, hits give low values 1.01 | locus YJR075W, strain HOC1, hits give low values 1.04 | locus YKL009W, strain mrt4, hits give low values 1.03 | locus YKL068W, hits give low values 1.01 | locus YKL085W, strain MDH1 (second series), hits give low values 1.06 | locus YKL085W, strain MDH1, hits give low values 1.06 | locus YKL160W, strain elf1, hits give low values 0.998 | locus YKR001C, strain vps1, hits give low values 1.01 | locus YKR026C, strain gcn3, hits give low values 0.998 | locus YKR091W, strain srl3, hits give low values 1.01 | locus YLL001W, strain dnm1, hits give low values 1.02 | locus YLL026W, hits give low values 1.02 | locus YLL041C, strain sdh2, hits give low values 0.995 | locus YLR027C, strain aat2, hits give low values 1 | locus YLR039C, strain RIC1, hits give low values 1.16 | locus YLR058C, strain SHM2, hits give low values 1 | locus YLR102C, strain apc9, hits give low values 1.01 | locus YLR221C, strain rsa3, hits give low values 0.999 | locus YLR258W, strain gsy2, hits give low values 1.01 | locus YLR262C, strain YPT6 (second series), hits give low values 1.02 | locus YLR262C, strain YPT6, hits give low values 1.24 | locus YLR268W, strain sec22, hits give low values 0.985 | locus YLR320W, strain mms22, hits give low values 1.01 | locus YLR330W, strain CHS5, hits give low values 1.03 | locus YLR342W, strain FKS1 (second series), hits give low values 1.02 | locus YLR342W, strain FKS1, hits give low values 0.978 | locus YLR357W, strain rsc2, hits give low values 0.973 | locus YLR370C, strain arc18, hits give low values 0.997 | locus YLR371W, strain rom2, hits give low values 1 | locus YLR384C, strain iki3, hits give low values 1.02 | locus YLR418C, strain cdc73, hits give low values 1.04 | locus YML016C, strain PPZ1, hits give low values 0.999 | locus YML032C, strain rad52, hits give low values 1.01 | locus YML120C, strain ndi1, hits give low values 1.03 | locus YML124C, strain tub3, hits give low values 1.01 | locus YMR058W, strain fet3, hits give low values 0.99 | locus YMR078C, strain ctf18, hits give low values 1.02 | locus YMR125W, strain sto1, hits give low values 1.02 | locus YMR129W, hits give low values 1.01 | locus YMR205C, strain PFK2, hits give low values 1.02 | locus YMR223W, strain ubp8, hits give low values 1.01 | locus YMR231W, strain pep5, hits give low values 1 | locus YMR263W, strain SAP30, hits give low values 1.03 | locus YMR307W, strain GAS1, hits give low values 1.13 | locus YNL067W, strain RPL9B, hits give low values 1.02 | locus YNL071W, strain lat1, hits give low values 1.01 | locus YNL128W, strain TEP1, hits give low values 1.03 | locus YNL153C, strain GIM3, hits give low values 0.98 | locus YNL209W, strain ssb2, hits give low values 1.01 | locus YNL233W, strain BNI4, hits give low values 1.04 | locus YNL248C, strain rpa49, hits give low values 1 | locus YNL250W, strain rad50, hits give low values 1.01 | locus YNL271C, strain bni1, hits give low values 1.01 | locus YNL298W, strain CLA4, hits give low values 1.01 | locus YNL307C, strain MCK1, hits give low values 1.02 | locus YNL322C, strain KRE1 (second series), hits give low values 1.02 | locus YNL322C, strain KRE1, hits give low values 1.01 | locus YNR049C, strain mso1, hits give low values 1.01 | locus YNR052C, strain pop2, hits give low values 1.01 | locus YOL006C, strain TOP1, hits give low values 1.16 | locus YOL012C, strain htz1 0.762 | locus YOL147C, strain pex11, hits give low values 1.02 | locus YOR001W, strain rrp6, hits give low values 0.993 | locus YOR061W, strain CKA2, hits give low values 1 | locus YOR069W, strain VPS5, hits give low values 1.01 | locus YOR070C, strain gyp1, hits give low values 1 | locus YOR080W, strain dia2, hits give low values 1.02 | locus YOR083W, strain WHI5, hits give low values 1 | locus YOR106W, strain vam3, hits give low values 0.973 | locus YOR136W, strain idh2, hits give low values 1.02 | locus YOR144C, strain elg1, hits give low values 1.01 | locus YOR184W, strain ser1, hits give low values 1.02 | locus YOR265W, strain rbl2, hits give low values 1 | locus YOR270C, strain vph1, hits give low values 0.998 | locus YOR290C, strain snf2, hits give low values 0.981 | locus YOR316C, strain cot1, hits give low values 1.01 | locus YPL051W, strain arl3, hits give low values 0.968 | locus YPL078C, strain atp4, hits give low values 1.01 | locus YPL106C, strain sse1, hits give low values 0.983 | locus YPL240C, strain hsp82, hits give low values 1 | locus YPR119W, strain clb2, hits give low values 1.01 | locus YPR141C, strain kar3, hits give low values 1.01 | locus YPR163C, strain tif3, hits give low values 1.02 | locus YPR167C, strain met16, hits give low values 1.01 | strain wtn01, hits give low values 0.998
